# Source: the supplement of paper PMC13392028
# Whole data set: some 4,100 sequences, median “RBNS R-value (6-mer enrichment in protein-bound RNA vs input library)” near 0.99, cut for the highest 2% near 1.4. The list comes from a sample in which the highest values are over-represented; it also holds similar and randomly drawn sequences.
# System: PfIESI-1 RRM domain (Plasmodium falciparum ortholog aa 875-1232, GST fusion)
# Experiment: RBNS R-value (6-mer enrichment in protein-bound RNA vs input library) (ratio); higher = stronger binding preference; the methods of the paper give 50 / 100 / 500 nM protein instead
# Protocol: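 RNA Bind-n-Seq: recombinant GST-tagged IESI-1 RRM domain was incubated at room temperature with a random 40-nt in vitro transcribed RNA library at 250, 500 or 1000 nM protein. Bound RNA was pulled down on glutathione beads and sequenced. R-value is the enrichment of each 6-mer in the bound RNA relative to the input library. Each 6-mer sits inside the random 40-mer context, not as an isolated oligo. Values are replicate 1 only.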
Sequence,RBNS R-value (protein concentration: 250 nM),RBNS R-value (protein concentration: 500 nM),RBNS R-value (protein concentration: 1000 nM)
UAAAAA,0.951,1.17,1.05
ACCCGA,1.63,1.36,1.4
ACCCGG,1.44,1.25,1.32
GAAAAA,1.29,1.48,1.37
GUGAUC,1.06,1.1,1.06
UACCGA,1.01,0.978,0.96
CAUGAG,1.06,1.07,1.07
GACACC,1.56,1.32,1.35
CAUUAA,0.748,0.797,0.751
GGAUCC,1.04,0.978,1.05
CCUCCG,1.07,1.01,1.07
GGGACU,1,0.984,1.02
AGCAGG,1.02,1.05,1.12
AUUGAU,2.21,2.4,1.85
GCGAUC,0.968,0.948,1.02
UCCACU,0.991,0.933,0.95
CUCAGG,1.03,1.04,1.09
AUUUGU,0.92,0.975,0.913
CACGUU,0.886,0.866,0.874
AACGUG,0.922,0.984,0.974
GAAUGU,0.918,1.01,0.982
UUCUCC,0.999,0.954,0.96
ACGAUC,0.952,0.918,0.959
CGUGAA,0.992,1.03,1.05

Sequence,RBNS R-value (protein concentration: 250 nM),RBNS R-value (protein concentration: 500 nM),RBNS R-value (protein concentration: 1000 nM)
AUGUAG,0.952,1.04,0.956
GAUGGU,1.18,1.23,1.13
GGGGUG,1.1,1.02,1.07
GAGCGU,0.994,0.96,0.986
CGAUGA,1.66,1.7,1.44
AUGCGU,0.924,0.929,0.959
AGAGUG,1.09,1.09,1.05
GAUUAA,1.24,1.42,1.2
UUUGAU,2.39,2.62,1.95
ACUGAU,1.89,2.06,1.65
UCCGAA,1.1,1.1,1.13
GAGUCA,0.969,0.989,0.99
GAUAGU,1.01,1.06,1
AGAGAC,1.18,1.21,1.17
UUUUGA,1.53,1.59,1.37
CGAUGG,1.24,1.23,1.17
UAGCUA,0.902,0.926,0.903
GAUGUU,1.47,1.53,1.31
CUCCAC,1.02,0.964,0.993
GAUCGU,0.85,0.817,0.886
AUGAUA,1.84,2.08,1.63
UAUUCU,0.875,0.813,0.832
UCUGAA,0.982,1.05,1.03
GUAAUA,0.77,0.864,0.803

Sequence,RBNS R-value (protein concentration: 250 nM),RBNS R-value (protein concentration: 500 nM),RBNS R-value (protein concentration: 1000 nM)
UAAUGA,1.05,1.2,1.03
AUAUGA,1.1,1.23,1.07
AAAUAG,0.904,1.06,0.986
GAUUGA,1.61,1.69,1.43
CCUGAG,1.47,1.26,1.34
CAUUCC,1.04,0.997,1.05
CAUUAG,0.827,0.851,0.841
ACUUGA,1.42,1.46,1.34
ACGGGA,1.1,1.06,1.1
UUCGUU,0.853,0.817,0.9
CACCUC,1.07,1,1.05
UGAUAC,1.59,1.68,1.47
AACCAA,0.985,1.04,1.01
CAUGUC,0.881,0.88,0.921
AAUGAG,1.02,1.1,1.07
GAACUU,0.955,0.971,0.985
GACACG,1.13,1.1,1.12
CGAUCC,1.08,1.01,1.06
CGUGAU,1.56,1.62,1.39
CUCCUA,0.889,0.834,0.858
AAACGG,1.06,1.07,1.08
AAUUCA,0.972,1.06,0.981
CUCCUU,0.894,0.809,0.869
AAUAAU,0.738,0.867,0.789

Sequence,RBNS R-value (protein concentration: 250 nM),RBNS R-value (protein concentration: 500 nM),RBNS R-value (protein concentration: 1000 nM)
GACUAA,0.913,0.983,0.945
GGGAUG,1.12,1.08,1.09
ACUUAC,0.815,0.767,0.76
AUUAGU,0.821,0.901,0.849
AAAAAC,1.13,1.3,1.2
AAGCGC,1.03,1.06,1.04
UUGAGA,1.19,1.22,1.18
UGACAU,1.14,1.14,1.12
UGCUAC,0.931,0.87,0.895
GUUGAU,1.71,1.81,1.51
ACCUAU,0.891,0.846,0.828
CAUGCC,1.04,0.974,1.05
GCACCC,1.5,1.26,1.33
GCAUCC,1.14,1.06,1.11
ACUUGC,1.02,0.979,1.01
GCCCUG,1.19,1.1,1.14
CGAGAC,1.23,1.2,1.18
UGUCAG,0.921,0.924,0.976
GACACU,1.2,1.19,1.14
CCAUCU,0.967,0.915,0.956
UAUGCA,0.846,0.862,0.85
UUGAUU,2.69,2.96,2.18
UAUGGC,1.09,1.06,0.988
CCGAUG,1.38,1.35,1.29

Sequence,RBNS R-value (protein concentration: 250 nM),RBNS R-value (protein concentration: 500 nM),RBNS R-value (protein concentration: 1000 nM)
AGUGAU,1.55,1.73,1.44
UGGACA,0.973,0.993,0.99
UGAUAU,1.5,1.69,1.38
CAAUGG,1.03,1.03,1.06
GGCACA,1.05,1.05,1.04
UAUUGG,0.864,0.848,0.873
AUGGCA,1.28,1.26,1.16
GAAUUU,1.14,1.19,1.13
UGCGAC,1.06,1,1
CGGAUG,1.03,0.978,1.02
AAAUGA,1.42,1.6,1.38
AUUCCG,1.2,1.14,1.16
CCCGAG,1.66,1.29,1.45
CCUCCC,1.06,0.981,1.04
UCCUGU,0.873,0.838,0.868
CCCUCG,1.05,0.973,1.06
CUCAAC,0.907,0.891,0.925
CAAUGC,0.943,0.936,0.955
GUAAUU,0.943,0.984,0.95
UUUGAA,0.988,1.05,1.05
GGGAAC,1.14,1.14,1.17
CGGUCA,0.933,0.898,0.979
UUAGAA,0.943,1.05,0.999
UGACAA,1.07,1.14,1.08

Sequence,RBNS R-value (protein concentration: 250 nM),RBNS R-value (protein concentration: 500 nM),RBNS R-value (protein concentration: 1000 nM)
UUUAAG,0.833,0.879,0.837
UAGAUG,1.1,1.17,1.07
AGAAUA,1.03,1.18,1.1
CCUUGA,1.46,1.37,1.32
UCUAGU,0.878,0.906,0.899
CACCCC,1.3,1.16,1.24
CAAAUC,0.911,0.973,0.983
UGGAUU,0.95,0.939,0.974
AGCUGU,0.94,0.939,0.951
CCAUGA,1.4,1.43,1.27
AAAAUA,0.851,1.05,0.927
GCCUGC,1.12,1,1.06
CGUGAC,1,0.946,1
UGAAAA,1.16,1.3,1.22
UUUUGC,1.06,1.04,1.02
CUUAAG,0.818,0.849,0.846
UCGGGG,1.04,0.984,1.05
AUUCGU,0.903,0.913,0.916
UCCCGA,1.2,1.12,1.14
UGAUGU,2.5,2.78,2.1
AAAAAG,1.2,1.37,1.29
AAUGUA,0.778,0.871,0.819
CGAUUG,1.28,1.27,1.2
UGACCG,1.04,1.02,1.07

Sequence,RBNS R-value (protein concentration: 250 nM),RBNS R-value (protein concentration: 500 nM),RBNS R-value (protein concentration: 1000 nM)
GCCCGU,1.17,1.07,1.13
UAUGUG,0.854,0.869,0.848
CUUGAA,1.1,1.09,1.1
CAUGUU,0.853,0.856,0.878
CCAUGG,1.07,1.01,1.07
UCGAGA,1.26,1.23,1.22
ACGAGU,1.04,1.06,1.02
CUGAUU,2.52,2.66,1.97
AAUUGA,1.37,1.52,1.31
GCCCGA,1.52,1.34,1.36
UGAUUU,3,3.23,2.3
UAUGAC,0.947,0.945,0.924
UAUGAU,1.95,2.17,1.61
GAUGCU,1.34,1.37,1.24
GGUGAU,1.33,1.4,1.28
UCGGGU,0.945,0.901,1.01
UCUGAU,1.88,1.98,1.58
GAUUCC,1.51,1.47,1.38
GGAUAG,1.02,0.975,0.995
CAUGAA,0.967,1.05,1.01
GCCCGC,1.24,1.09,1.2
CUAUCU,0.826,0.759,0.772
GAUGAG,1.61,1.68,1.43
CAUUUA,0.761,0.749,0.752

Sequence,RBNS R-value (protein concentration: 250 nM),RBNS R-value (protein concentration: 500 nM),RBNS R-value (protein concentration: 1000 nM)
GAAUGA,1.47,1.55,1.36
AGGACA,1,1.03,1.04
CUCUCU,0.881,0.796,0.867
CCCUGG,1.17,1.09,1.15
GAUAGA,1.21,1.3,1.18
UAUGAG,0.911,0.958,0.958
UAGAAU,1.06,1.14,1.06
CAUUGA,1.33,1.37,1.22
GAAUGC,1.08,1.07,1.08
ACACCG,1.17,1.12,1.15
AUGAUG,3.17,3.42,2.39
GAGAAU,1.43,1.5,1.37
UAUGUC,0.791,0.772,0.81
CCCUGU,0.962,0.898,0.981
AGGUAA,0.909,0.998,0.997
UUCGCC,1.06,0.992,1.03
CGAUUA,1.05,1.11,1.04
CUGAAU,1.01,1.05,1.01
UUAUAA,0.747,0.809,0.749
CCUUGC,1.16,1.03,1.09
